The campaign covered roughly 300,000 compounds. About 3,700 (1.2%) were called active. Roughly 20% stayed inconclusive and do not appear here. The entries come from a sample that favours actives as a whole. A number with no mark means an inactive call. The call rests on the fitted dose curve; tested in HEK293 cells.
Experiment: qHTS for Inhibitors of binding or entry into cells for Lassa Virus; further: nearly all actives have a fitted effect of over 50% in size
Settings: Lassa virus pseudotype entry inhibition, cell reporter; series mostly up to 37.9 µM; activity change, negative = inhibition: at the top concentration
On the % scale 0 is the no-effect control and ±100 the full control effect; potency means the concentration at half of the fitted maximal effect.

| Compound | activity change, negative = inhibition | Potency |
| --- | --- | --- |
| NC(=S)N/N=C/c1ccc([N+](=O)[O-])cc1 | 2.75% [at 46.1 µM] |  |
| CCOC(=O)N1CCN(C(=O)C(=O)Nc2sc3c(c2C#N)CC(C)(C)OC3)CC1 | 28.3% [at 46.1 µM] |  |
| Cc1ccc(CNC(=O)COc2ccc(S(=O)(=O)NC(C)C)cc2)cc1 | -27.2% |  |
| COc1cccc(N(CC(=O)N2CCc3ccccc3C2)S(C)(=O)=O)c1 | -7.14% |  |
| Cn1c(C(=O)NCCN2CCc3ccccc3C2)cc2c(=O)[nH]c3ccccc3c21 |  | 0.92 µM (active) |
| CCc1ccc2nc(N(CCCN(C)C)C(=O)c3ccc4c(c3)OCCO4)sc2c1 | 1.68% [at 46.1 µM] |  |
| Cc1nc(C)c(C(=O)N(c2ccc(C)c(C)c2)C(C(=O)NCc2ccco2)c2ccccc2)s1 (centres undefined) |  | 4.61 µM (active) |
| COc1cc2c(cc1OC)CN(C(C)C(=O)Nc1cccc(S(=O)(=O)N3CCOCC3)c1)CC2 (centres undefined) | -4.84% |  |
| CCC1(C)Cc2c(sc3nc(SC)[nH]c(=O)c23)CO1 (centres undefined) | 17.9% |  |
| Cc1cccc(N2CCN(c3ccc(C(=O)O)cc3NC(=O)c3ccccc3F)CC2C)c1 (centres undefined) | 13.8% [at 46.1 µM] |  |
| Cc1c(CCO)c(=O)n(-c2ccccc2)n1S(=O)(=O)c1ccc(F)cc1 | 0% |  |
| Cc1cc(C(=O)Cn2cnc3cc([N+](=O)[O-])ccc3c2=O)c(C)n1CC1CCCO1 (centres undefined) | 2.49% |  |
| O=C1NCC(Nc2ccccc2)C(=O)N1 (centres undefined) | 10.5% |  |
| COc1cc(C(=O)Nn2c(CC(C)C)nc3ccccc3c2=O)cc(OC)c1OC | 18.2% |  |
| O=C(Nc1ccn(Cc2ccccc2F)n1)c1ccc(COc2ccc(Cl)cc2Cl)o1 |  | 10 µM (active) |
| CCc1ccc(/C=N/NC(=O)c2ccc(OC3CCCC3)cc2)s1 |  | 2 µM (active) |
| COc1ccccc1-c1n[nH]c2c1[C@H](C)CC[C@H]2C(C)C | -1.72% |  |
| CCCC(=O)Nc1ccc(C(=O)N/N=C/c2ccc[nH]2)cc1 |  | 10 µM (active) |
| O=[N+]([O-])c1cc(S(=O)(=O)Nc2cccc(Cl)c2)ccc1N=Nc1c(O)[nH]c2ccccc12 |  | 11.2 µM (active) |
| O=C(C1CC(=O)N(C2CCCC2)C1)N1CCN(c2cccc(C(F)(F)F)c2)CC1 (centres undefined) | 0.458% |  |
| O=C(Nc1cccc(S(=O)(=O)N2CCOCC2)c1)C12CC3CC(CC(C3)C1)C2 | 0.293% [at 46.1 µM] |  |
| O=C(Nc1c(Br)cc2c(c1Br)Cc1cc([N+](=O)[O-])ccc1-2)C(Cl)Cl | -2.9% [at 46.1 µM] |  |

| Compound | activity change, negative = inhibition | Potency |
| --- | --- | --- |
| Cc1noc(NS(=O)(=O)c2ccc(N/C=C/C(=O)c3ccccc3)cc2)c1C | 1.23% |  |
| CCOC(=O)N1CCN(C(=O)COc2ccc(Br)cc2)CC1 | -5.12% |  |
| COc1ccc2nc(N3C(=O)C(O)=C(C(=O)c4ccco4)C3c3ccco3)sc2c1 (centres undefined) | 3.18% |  |
| C(=N\Nc1ccc2ccccc2n1)/c1ccc2c(c1)OCO2 |  | 2.24 µM (active) |
| CC(C)(CNC(=O)c1ccc(Cl)c(S(=O)(=O)N2CCc3ccccc3C2)c1)N1CCOCC1 |  | 11.2 µM (active) |
| Cc1[nH]n(C)c(=O)c1N=Nc1ccc(S(C)(=O)=O)cc1 | 2.14% |  |
| Cc1cc(C)nc(N/N=C/c2c(CO)cnc(C)c2O)n1 | -18.4% [at 46.1 µM] |  |
| CSCCC(NC(=O)COc1ccccc1)C(=O)OCc1ccc(Cl)cc1 (centres undefined) | 3.24% |  |
| CC(=NNC(=S)N1CCCCCC1)c1ccccn1 |  | 0.316 µM (active) |
| CC(C)(CO)CNC(=O)c1ccc2[nH]c(O)c(N=Nc3ccc(S(N)(=O)=O)cc3)c2c1 |  | 1.58 µM (active) |
| O=C(COC(=O)c1ccc(F)cc1)Nc1nc2ccc([N+](=O)[O-])cc2s1 | 7.09% |  |
| COc1ccc(N2CCN(C(=O)COC(=O)c3cccc(S(=O)(=O)Nc4ccccc4OC)c3)CC2)cc1 | -29.3% |  |
| COc1ccc(CCNC(=S)N2CCN(S(=O)(=O)c3ccc(Cl)cc3)CC2)cc1 | 0.0467% |  |
| COc1cccc(CNC(=O)c2ccc3c(c2)sc2nc(-c4cccc(OC)c4)cn23)c1 | -0.598% [at 46.1 µM] |  |
| Cc1ccc(C(=O)Nc2ccc(NC(=O)c3cccs3)cc2)c(C)c1 | -6.7% |  |
| CCOC(=O)C1CCN(C(=O)COc2cccc3ccccc23)CC1 | 17.3% [at 46.1 µM] |  |
| CCOC(=O)CC1C(=O)NCCN1c1nc2c(C)cccn2c(=O)c1/C=C1\SC(=S)N(C(C)CC)C1=O (centres undefined) |  | 6.31 µM (active) |
| O=C(Nc1ccc(NC(=O)c2cccs2)cn1)c1ccco1 |  | 3.98 µM (active) |
| C/C(=N\NC(=O)Cc1ccc(Cl)cc1)c1ccccn1 |  | 8.2 µM (active) |
| CC(=O)CSc1nc(CCc2ccccc2)c(C#N)c(=O)[nH]1 | -8.72% [at 46.1 µM] |  |
| O=C(CSc1nnc(-c2ccncc2)o1)Nc1cccc(Cl)c1 | 9.43% |  |
| COc1ccc2c(c1)c(=Cc1ccc(N(C)C)cc1)c1cc(-c3ccccc3)[n+](C)n12 |  | 8.91 µM (active) |

| Compound | activity change, negative = inhibition | Potency |
| --- | --- | --- |
| COc1cccc(N(C(=O)c2snc(C(N)=O)c2N)C(C(=O)NCC2CCCO2)c2c[nH]c3ccccc23)c1 (centres undefined) |  | 5.62 µM (active) |
| COc1ccccc1CNS(=O)(=O)c1cc(C(=O)NCc2ccccn2)c(Cl)cc1Cl | -16.2% |  |
| Cc1ccc(-c2csc(NC(=O)c3cnccn3)n2)cc1C | -0.439% |  |
| O=C(CCC1CCCCC1)Nc1cc(C(F)(F)F)ccc1N1CCOCC1 | -7.6% |  |
| CC(C)(C)NCC(O)COc1cccc2[nH]c(=O)[nH]c12 (centres undefined) | -18.2% |  |
| CCC(C(=O)NC1CCCC1)N(C(=O)c1snc(C(N)=O)c1N)c1ccc2c(c1)OCCO2 (centres undefined) | -18.4% |  |
| CCCC(O)(c1ccccc1)C(c1ccccc1)c1ccccn1 (centres undefined) | 13.1% [at 46.1 µM] |  |
| CCOc1ccc(-c2cc(C(=O)N/N=C/c3ccc(O)cc3)c3ccccc3n2)cc1 |  | 1.41 µM (active) |
| CC1(C)C/C(=N/Nc2ccc([N+](=O)[O-])cc2[N+](=O)[O-])C(C)(C)O1 | -0.704% |  |
| COC(=O)c1ccc(C(=O)OC)c(NC(=S)N2CCCCC2)c1 | 3.3% |  |
| Cc1nc(N2CCC(C)CC2)c2c(C)c(C(=O)Nc3cc(F)ccc3C)sc2n1 | 19.3% |  |
| Cc1ccc(/C=N/NC(=O)COc2ccccc2-c2ccccc2)cc1 |  | 1.64 µM (active) |
| Cn1c(=O)[nH]c2c(c(C(=O)O)nn2C)c1=O | 20.9% [at 46.1 µM] |  |
| CCc1c(Nc2ccccc2Cl)nc(N)[nH]c1=O | 2.83% [at 46.1 µM] |  |
| O=C(COc1ccccc1[N+](=O)[O-])N/N=C/c1ccc[nH]1 | 10.1% |  |
| O=C(NCCc1ccco1)c1ccc(OCc2cn3ccccc3n2)cc1 | -12.7% [at 46.1 µM] |  |
| Cc1ccc(CNC(=O)COc2ccc3c(c2)CCC3)cc1 |  | 18.4 µM (active) |
| C/C(=C\C(=O)c1ccc(Br)cc1)N1CCCCC1 | 9.08% |  |
| CN(c1ccccc1)S(=O)(=O)c1cccc(C(=O)NNC(=O)c2ccncc2)c1 | 2.82% [at 46.1 µM] |  |
| CCNC(=O)CCc1nc(-c2ccc(C)cc2)no1 | 24.1% |  |
| O=C(NC1CC1)c1ccc(-c2ccccc2)cc1 | 17.2% |  |
| N=C1c2ccccc2-c2ccccc21 | -12.6% [at 46.1 µM] |  |

| Compound | activity change, negative = inhibition | Potency |
| --- | --- | --- |
| CC(C)NC(=O)c1ccc(Cl)cc1Cl | 12.8% [at 46.1 µM] |  |
| O=C(NCc1ccc(Cl)cc1)C(=O)NCC1CCCN1S(=O)(=O)c1cccs1 (centres undefined) | -4.01% [at 46.1 µM] |  |
| O=C(c1ccc(F)cc1)c1c[nH]c(C(=O)NCc2cccnc2)c1 | -22.6% |  |
| O=C1c2ccccc2C2=Nc3ccccc3SC(c3ccccc3F)C12 (centres undefined) |  | 20.6 µM (active) |
| Cc1[nH]c2ccccc2c1C(=O)C(C)Sc1nnc(C2CC2)o1 (centres undefined) | -4.65% |  |
| CC(C)Cn1cnc2c1c(=O)n(CC(=O)NN)c(=O)n2Cc1ccccc1 | 8.73% |  |
| COc1cc(NC(=O)c2ccc(-c3csc(C)n3)cc2)c(OC)cc1Cl | 3.71% [at 46.1 µM] |  |
| CC(=O)OC1C2(CC3N4C(=O)C5(CO)SSC4(CC31O)C(=O)N5C)OC(C)C(C)(C)C2=O (centres undefined) |  | 1.58 µM (active) |
| O=C(CN1C(=O)c2ccccc2S1(=O)=O)NC1CCCCC1 | 12.3% |  |
| CC/C(=C\c1ccc(Cl)cc1)c1ccncc1 | 2.57% [at 46.1 µM] |  |
| CC(=O)Nc1ccc(NC(=O)COC(=O)C2CCC(C(C)(C)C)CC2)cc1 (centres undefined) | -19.8% |  |
| CCc1cccc(NC(=O)CN(C)S(=O)(=O)c2ccc3[nH]c4c(c3c2)CCCC4)c1 | -0.536% [at 46.1 µM] |  |
| COc1ccc(OCC(=O)NNC(=O)C2CCC2)cc1 | -10.5% |  |
| COc1ccc(-c2cn3nc(N4CCC(C(=O)Nc5cccc(C)c5C)CC4)sc3n2)cc1 | 18.7% [at 46.1 µM] |  |
| CCOC(=O)c1c(S(=O)(=O)Nc2cccc(Cl)c2)c(C)n(C)c1C | -22% [at 46.1 µM] |  |
| Cc1c(NC(=S)NCc2ccc(F)cc2)cccc1[N+](=O)[O-] | -4.19% |  |
| O=C(Nc1ccccc1)Oc1cccc2cccnc12 | 0.944% |  |
| O=C(N/C(=C/c1ccc(Cl)cc1)C(=O)N1CCCCC1)c1ccco1 | 4.09% |  |
| CCOc1cc(N2CCOCC2)c(OCC)cc1NC(=O)c1cc(C)nc2ccccc12 | 13.1% |  |
| COc1cccc(-c2cc(C(=O)N/N=C/c3ccc(OC)c(COC(C)=O)c3)c3ccccc3n2)c1 | -3.26% |  |
| c1ccc(C(c2ccccc2)N2CCN(Cc3nnnn3C3CCCCC3)CC2)cc1 |  | 11.6 µM (active) |
| CN(C)S(=O)(=O)c1ccc(N2CCCC2)c(C(=O)Nc2ccc(Br)cc2F)c1 | -5.54% |  |

| Compound | activity change, negative = inhibition | Potency |
| --- | --- | --- |
| Cc1oc2ncnc(N3CCCCC3)c2c1C(=O)N1CCN(c2cccc(Cl)c2)CC1 | -17.4% [at 46.1 µM] |  |
| Cc1ccc(C)c(NC(=O)CN(C)C(=O)COc2ccc3ccccc3c2)c1 | -6.57% |  |
| C/C(CC(=O)Nc1ccc(Cl)cc1)=N\NC(=O)C(=O)NCCO | 7.56% |  |
| COC(=O)CC(CC(=O)OC)n1cccc1 | 19.3% [at 46.1 µM] |  |
| O=c1[nH]c(CCl)nc2cc(-c3ccc(Cl)cc3)sc12 |  | 10 µM (active) |
| Cc1cc(C)c2nc(N3CCCC3)c(C#N)cc2c1 | 11.1% |  |
| Oc1[nH]c2ccccc2c1N=Nc1c(F)c(F)c(F)c(F)c1F | 13.9% |  |
| NC(=O)C1CCN(C(=O)c2cccc(NC(=O)c3nsc4ccccc34)c2)CC1 | -10.3% [at 46.1 µM] |  |
| CSCCC1NC(=O)N(CC(=O)Nc2cccc(S(=O)(=O)N3CCCCCC3)c2)C1=O (centres undefined) | -11.3% [at 46.1 µM] |  |
| NC(CSC1(c2ccccc2)c2ccccc2-c2ccccc21)C(=O)O (centres undefined) | 27.2% |  |
| CCC1(C)Cc2c(sc3[nH]c(=S)n(Cc4ccccc4)c(=O)c23)CO1 (centres undefined) |  | 5.62 µM (active) |
| Cc1ccc(S(=O)(=O)N(CC(=O)N2CCc3ccccc3C2)c2cccc(Cl)c2)cc1 |  | 14.1 µM (active) |
| C/C(CC(=O)Nc1cccc(F)c1)=N\NC(=O)C(=O)NC1CCCCC1 | 3.34% |  |
| COc1ccccc1NC(=O)Nc1nc(CC(=O)Nc2ccccc2F)cs1 | 3.87% |  |
| Cc1c(C)c2c(OCC(=O)NCCCO)cc3c(c2oc1=O)CCC(C)(C)O3 | 5.7% [at 46.1 µM] |  |
| O=C(COC(=O)c1cnccn1)Nc1ccc(Cl)cc1C(F)(F)F | 11.6% |  |
| COCCn1cnnc1SCC(=O)Nc1cccc(S(=O)(=O)N2CCCCC2)c1 | -1.46% |  |
| Cc1ccc(S(=O)(=O)N2CCC(C(=O)N3CCCCCCC3)CC2)cc1 | -28.9% |  |
| COc1ccc2c(CNCCc3ccccc3C)c(C(=O)O)n(Cc3ccccc3C)c2c1 | -8.31% [at 46.1 µM] |  |
| CC(C)(C)C(=O)Nc1cccc(-c2ccc[nH]2)n1 | -16.2% [at 46.1 µM] |  |
| CC(=O)c1ccc(OCCCC(=O)Nc2ccc(C)c(S(=O)(=O)N3CCOCC3)c2)cc1 | -15.1% |  |

Source: PubChem BioAssay AID540256 (National Center for Advancing Translational Sciences (NCATS), 2011)
